# Laboratory results as given in ChEMBL document CHEMBL4513160, “CO-ADD screening of MMV (CH) - Small Polar Library”.
# The campaign covered roughly 18,000 compounds. Fewer than 10 showed an effect of 50% or more. These entries were drawn from the full list.
# Tested on: Pseudomonas aeruginosa
# Experiment: Antibacterial activity against Pseudomonas aeruginosa PAO397 [PAO1 d(mexAB-oprM) d(mexCD-oprJ) d(mexEF-oprN) d(mexJKL) d(mexXY) d(opmH)] (CO-ADD:GN_211); MIC in CAMBH media using NBS plates, by OD(600)
# Assay type: functional
# Details: Concentration 300 ug.mL-1, ASSAY_TEST Inhibition of Bacterial Growth, detection method Absorption (OD600), MEDIA CAMHB, plate type 384well, CORNING #3640, time 18 hr
row,SMILES,Inhibition [%]
1,Cc1cc(C)n(-c2ccc(C(=O)NC(C)(C)C)cn2)n1,9.83
2,CN1CCC(CN(C)S(=O)(=O)c2ccccc2)CC1,-25.1
3,COCCCOc1cnc(C#N)cn1,-8.76
4,CC(CN)N(C)C(=O)c1ccccc1Br (stereo unspecified),12.75
5,NC1CCCN(c2noc(-c3ccccc3)n2)CC1 (stereo unspecified),0.95
6,NC(=O)C1CCN(C(=O)C2CCCO2)CC1 (stereo unspecified),-13.49
7,COc1ccc(Cl)cc1NC(=O)N[C@@H]1CNCC[C@H]1O,-35.77
8,CCOCC(=O)N1C[C@H](CO)C[C@H](CN2CCCC2)C1,-0.69
9,O=C(c1cccc(-n2cccn2)n1)N1CCCC1,17.03
10,N#CCSCC(=O)NCc1ccccc1F,-29.21
11,COc1cccc(CN(C)CCN(C)C)c1OC,12.2
12,NC(=O)NCC1CCN(Cc2ccccc2)C1 (stereo unspecified),-16
13,Cc1ccc(NC(=O)NC2(CCO)CCOCC2)s1,-4.26
14,CCC[C@H]1CN(C(=O)c2csc(NC)n2)C[C@@H]1N,2.64
15,Cn1cccc1CNCCNC(=O)c1ccn[nH]1,-19.28
16,COc1ccccc1OCC(C)N (stereo unspecified),15.24
17,NC(=O)CN1CCC(NC(=O)c2cc(Br)c[nH]2)CC1,14.11
18,CC(C)(C)C(=O)Nc1ccc(N2CCNC(=O)C2)cc1,7.8
19,COc1c(CNC(=O)c2cccs2)c(C)nn1C,-17.79
20,CC(C)OCC(O)CN1CCc2ccc(O)cc2C1 (stereo unspecified),-14.27
21,N#Cc1ccc(CN)cc1F,2.48
22,COc1cc(F)c(S(=O)(=O)N(C)CC(N)=O)cc1OC,33.48

row,SMILES,Inhibition [%]
1,CC(=O)N1CCCn2nc(-c3cccnc3)cc2C1,11.49
2,CCc1nnc(NC2CCOC3(CCOCC3)C2)o1 (stereo unspecified),8.44
3,OCCCNc1cccc(Cl)c1-n1cccn1,-33.42
4,COC(=O)CNC(=O)CSc1nc(C)cc(C)c1C#N,-8.27
5,CCNC(=O)COC(=O)c1cc(O)nc2ccccc12,-1.47
6,Cc1csc(N2CCCN(C(=O)c3cnsn3)CC2)n1,-3.72
7,CCNc1ncc(C(=O)N[C@@H]2CC[C@@H](N)C2)cn1,21.83
8,Cc1ccccc1OCCN1CCC(C(N)=O)CC1,0.98
9,COCCNC(=O)NCCc1ccc(C)c(OC)c1,7.38
10,NCc1cc2c([nH]c1=O)CCCC2,4.51
11,CC(c1ccc(F)cc1)N(C)C(=O)CCCN (stereo unspecified),-12.4
12,COc1ccc(CC(C)=O)cn1,4.82
13,CN(C)[C@@H]1CN(C(=O)c2ncccn2)C[C@H]1CO,3.69
14,NCCCc1cn[nH]c1,12.47
15,CC(C)C(=O)Nc1ccc(N2CCOCC2)nc1,4.38
16,COC(=O)CNc1ccc2ccn(C)c(=O)c2c1,13.73
17,CS(=O)(=O)NC(c1ccc(F)cc1)c1cccnc1 (stereo unspecified),-27.51
18,O=C(CCc1ccccn1)NCCn1cccc1,9.1
19,Cc1cc(NC(=O)CCn2ccnc2)no1,1.69
20,CC(=O)NCc1cn2c(C)cccc2n1,-5.3
21,Cc1cc(N(C)C)nc(N2CCCC2C(=O)N(C)C)n1 (stereo unspecified),-8.5
22,N#Cc1ccc(OC2CCNC2)nc1 (stereo unspecified),1.63

row,SMILES,Inhibition [%]
1,NCc1nc2c(s1)CCCC2,-13.62
2,O=C1CN(Cc2ncc[nH]2)CCN1C1CCCC1,2.49
3,c1ccc(C/N=C2/CCCCCN2)nc1,23.32
4,CCOCC(=O)N(C)Cc1cccc2cnccc12,-38.69
5,COc1ccc(C(=O)NCc2ccccn2)cc1F,-44.49
6,O=C(CN1CCCC1c1ccco1)N1CCOCC1 (stereo unspecified),18.12
7,CC1(C)CN(CC(O)C(F)(F)F)CCO1 (stereo unspecified),7.85
8,CN(C)C1CCCN(C(=O)c2n[nH]c(N)c2Cl)CC1 (stereo unspecified),-17.73
9,CS(=O)(=O)N1CCCC(C(=O)Nc2cccnc2O)C1 (stereo unspecified),14.72
10,CN(C)CCOC1CCNCC1,12.65
11,Cn1ccnc1SCCNCC1(O)CNCCOC1 (stereo unspecified),1.72
12,CCOc1cc(C(=O)NC2=NCCS2)ccc1OC,13.17
13,CC(=O)NC(C(=O)Nc1cccc(C)n1)C(C)C (stereo unspecified),-8.54
14,CCN1CCN(CC(=O)Nc2ccc(C)cc2C)CC1,-4.07
15,O=C(CCc1ccc2[nH]ccc2c1)N1CCOCC1,-29.4
16,COCCN(C)C(=O)Nc1cccc(C)n1,-9.37
17,C=C(C)CN1CCC(NC(=O)NC2CC2)CC1,-6.54
18,CCC(=O)N1CCCN(c2ccncc2Cl)CC1,-2.88
19,COc1ccc(CNc2ccncc2F)cc1C#N,-8.23
20,CC(=O)NC(CC(=O)N1CCCC1)c1ccc(Cl)cc1 (stereo unspecified),-24.39
21,CC(CO)Sc1ccc(S(=O)(=O)C(F)F)cc1 (stereo unspecified),16.44
22,CC(C)(C(=O)N1CC[S+]([O-])C(C)(C)C1)c1ccccc1 (stereo unspecified),12.17

row,SMILES,Inhibition [%]
1,CC1CCCN(Cc2cc(=O)n(C)c(=O)n2C)C1 (stereo unspecified),8.23
2,NC1CCN(S(=O)(=O)C2CC2)CC1,17.98
3,CO[C@H]1CNCC1NC(=O)Cc1ccc(F)cc1F (stereo partly specified),11.48
4,O=C(NC1CC1)c1n[nH]c2ccccc12,-5.33
5,Cc1ccc(C(=O)NCCNC(=O)c2ccco2)cc1,-53.65
6,CC(C)c1cccc(S(=O)(=O)N2CCCC2CN)c1 (stereo unspecified),-46.42
7,c1cnc2cc(-c3nc(C4CCOC4)no3)nn2c1 (stereo unspecified),18.33
8,CCn1ccc(C(=O)NCc2ccco2)n1,2.87
9,c1ccc2[nH]c(NCC3CCCO3)nc2c1 (stereo unspecified),-27.33
10,Nc1ccc(CN2CCN(CC(F)(F)F)CC2)cn1,-9.81
11,CC(C)N(CCOc1ccccc1C#N)CC(N)=O,-27.27
12,NCC(O)CN1CCc2ccccc2C1 (stereo unspecified),-6.8
13,COc1ccc(C(N)c2ccncc2)cc1 (stereo unspecified),-28.12
14,CC1CCN(C(=O)NCCS(=O)(=O)C(C)(C)C)C1 (stereo unspecified),10.36
15,OCc1ccncc1NCC1CCOCC1,8.94
16,CC(C)NC(=O)CNC(=O)c1cc2cc(F)ccc2[nH]1,-6.73
17,O=C(CNC(=O)N1CCC=C(Br)C1)N1CCCCC1,-37.56
18,CC1(C)C(=O)NCCN1S(=O)(=O)c1ccccc1,-8.7
19,CSc1ncccc1C(=O)N1CCCC(C)(C#N)C1 (stereo unspecified),-17.22
20,Cc1ccccc1CN1CCCN(CCC(N)=O)CC1,-4.93
21,Cc1cc(CO)ccc1N1CCOCC1,6.45
22,COc1cc(F)c(C(=O)N[C@@H]2CCNC[C@H]2O)c(F)c1,19.43

row,SMILES,Inhibition [%]
1,CCN(C)CCNC(=O)c1cc(C2CC2)[nH]n1,-3.76
2,COc1ccc(-c2cncc(N)c2)cc1CO,-5.49
3,Cc1ccnc(NCCS(=O)(=O)NCC2CCC2)c1,-18.59
4,COCCCn1c(SC2CCCCNC2=O)n[nH]c1=O (stereo unspecified),-25.74
5,Cc1cc(NC(=O)Nc2ccccn2)n(C)n1,4.35
6,c1nsnc1-c1nc(C2CCCO2)no1 (stereo unspecified),-21.13
7,CCN(Cc1[nH]cnc1C)C1CCS(=O)(=O)C1 (stereo unspecified),6.36
8,CN(C)C1(CNC(=O)c2cn[nH]c2)CCOCC1,-13.75
9,N[C@@H]1CC[C@@H]1NC(=O)CCn1cc(Cl)cn1,-25.34
10,COc1ccc(Br)c(S(=O)(=O)N(C)C)c1,-20.8
11,O=C(c1ccc(C2CCCNC2)cc1)N1CCSCC1 (stereo unspecified),-23.58
12,CN1CCCC(CCN)C1 (stereo unspecified),8.27
13,CC(Cn1cccn1)NC(=O)CCc1ccc(F)cc1 (stereo unspecified),-50.8
14,O=C1CC(N2CCN(Cc3ccccc3)CC2)C(=O)N1 (stereo unspecified),-12.59
15,CC1(C)Cc2cccc(OCCN)c2O1,-35.66
16,OCc1cc(CNc2ncccn2)ccc1F,6.43
17,NC1CC(=O)c2ccccc21 (stereo unspecified),4.06
18,O=C(CCCc1nccs1)NCC(=O)N1CCCCC1,-6.34
19,COc1ccc(CNC(=O)C2=COCCO2)cc1OC,2.02
20,Cc1cccc(CNCCS(=O)(=O)N2CCOCC2)c1,-1.09
21,CN1N=C(C(=O)Nc2ccc(Cl)cn2)CCC1=O,8.23
22,CC(CC(=O)N1CC[C@H](O)C1)c1cccc(F)c1 (stereo partly specified),-15.14

row,SMILES,Inhibition [%]
1,CC(C)n1cc(C(=O)NCCN(C)S(C)(=O)=O)cn1,17.41
2,Cn1nc(C(=O)NCc2cc(Cl)ccn2)ccc1=O,-9.69
3,CC1CN(c2cc(CN)ccn2)CCO1 (stereo unspecified),10.77
4,OC(CNc1ncc(Cl)cc1F)CN1CCOCC1 (stereo unspecified),11.06
5,N#Cc1ncc(Cl)cc1Cl,28.39
6,CS(=O)(=O)CC1(CNc2cccc(C(F)(F)F)n2)CC1,-21.2
7,CCc1nnc(NCCS(=O)(=O)N(C)C)o1,-4.82
8,Cn1c(N)nc2cc(F)ccc21,-7.38
9,COc1nc(C)ccc1C#N,11.86
10,CC(=O)N1CCN(c2ccc(CN)cc2)CC1,-1.93
11,COc1ccc(C)c(NC(=O)N(C)CCN(C)C)c1,-15.47
12,CC(C)C(=O)NCc1ccnc(-n2cccn2)c1,10.08
13,Cc1c(NC(=O)c2cnccn2)cccc1C(N)=O,2.03
14,CCCNC(=O)C1CCN(c2ncccc2C#N)CC1,-18.27
15,CC(=O)NC1CCN(Cc2ccc(F)c(F)c2)CC1,-27.6
16,O=C(c1ccsc1)N1CCCN(c2cccnn2)CC1,0.34
17,NC(=O)CCC1CCNCC1,-8.79
18,CC1COCCN1Cc1cn2ccccc2n1 (stereo unspecified),15.25
19,Fc1ccccc1CN1CCn2ccnc2C1,-12.72
20,NCC1CCCOC1 (stereo unspecified),10.08
21,Cc1nn(C)c(C)c1CCC(=O)NC1CCCNC1=O (stereo unspecified),6.16
